A short description of test [1]: qHTS Assay for Identification of Small Molecule Agonists for NFkB Signaling Pathway. (AID 624478).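 Also: compounds tested together with TNF alpha at its EC50 of 10 pM; 0% is about no effect.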 The method in brief: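 ME-180 cervical carcinoma, stable NFkB-RE beta-lactamase reporter; 1000 cells/well, overnight attachment; cpd + TNF alpha 10 pM final, 5 h 37 C; LiveBLAzer 2 h RT; FRET 460/530 nm, ex 405 nm.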
In general terms: qHTS replaces the single test concentration by a dilution series.

Test [2] in a line: qHTS Assay for Identification of Small Molecule Antagonists for NFkB Signaling Pathway. (AID 624479; calls by dose curve;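 also: pathway stimulated with TNF alpha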; also: potency is read from the fitted curve at half-maximal effect).
The nature of test [3]: Cell Proliferation Assay against the TMD8 Cell Line (AID 651645).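 Also: cells exposed to compound for 48 h before reading.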 The note with it: TMD8 DLBCL cell line proliferation/viability; at 46.1 µM (top of the series) unless noted. The method in brief:
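Cell viability of the ABC DLBCL line TMD8 is measured by CellTiter-Glo luminescence following a 48-hour incubation with compound. Percent activity uses DMSO as 100% and 9.2 uM bortezomib (final) as 0%.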

Test [4] can be described thus: Cell Proliferation Assay against the HBL1 Cell Line (AID 651646).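 Also: cells exposed to compound for 48 h before reading.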 The note with it: HBL1 DLBCL cells; at 46.1 µM (top of the series) unless noted. The method in brief: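 500 log-phase HBL1 cells per well in phenol red-free RPMI with 5% FBS were treated with compounds for 48 h at 37 °C, 5% CO2. Viability was read by CellTiter-Glo luminescence, normalized to DMSO (100%) and 9.2 uM bortezomib final (0%).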

A short description of test [5]: Cell Proliferation Assay against the TMD8 Cell Line (Caspase readout at 8 hrs) (AID 651713). Also: potency is read from the fitted curve at half-maximal effect. The method in brief: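 Seed log-phase TMD8 cells, add compound by pin tool, incubate 8 h at 37C under 5% CO2, equilibrate to room temperature, add Caspase-Glo, wait 15 min, read luminescence; percent activity uses DMSO and 9.2 uM bortezomib controls.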
Test [6] addresses Tyrosine-protein kinase Yes (Homo sapiens) (UniProt P07947). Put plainly: qHTS for small molecule inhibitors of Yes1 kinase: Primary Screen (AID 686947). Also: nearly all actives have a fitted effect of over 60% in size. Also: potency is read from the fitted curve at half-maximal effect. The essentials: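 Yes1 (4 nM) preincubated 20 min with compound, then 60 min room-temperature reaction with 0.1 mM ATP and 0.3 mg/mL poly(E4Y) in pH 7.5 Tris, 10 mM MgCl2. ADP measured by ADP-Glo luminescence, normalised to enzyme/no-enzyme controls.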

Test [7] is described as follows: qHTS for small molecule inhibitors of Yes1 kinase: Counter Assay (AID 686950).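 Also: no kinase present so only ADP-Glo detection of a fixed ADP amount is tested; luminescence from ADP-Glo reporting ADP in a fixed ATP and ADP mixture; 0% = DMSO wells with ATP plus ADP and -100% = ATP-only wells without ADP.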 The method in brief:
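Enzyme-free ADP-Glo interference check: compounds were preincubated 20 min in buffer, then an ATP/ADP mix (0.08 mM ATP, 0.02 mM ADP final) was added for 60 min at room temperature before two-step ADP-Glo luminescence detection.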

The nature of test [8]: Cell Proliferation Assay against the TMD8 Cell Line (Caspase readout at 16 hrs) (AID 651712). Also: potency is read from the fitted curve at half-maximal effect. The method in brief: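 TMD8 cells (500/well) in phenol-red-free RPMI with glutamine, 5% FBS, were exposed to compounds for 16 h at 37 °C. Caspase 3/7 activation was read by Caspase-Glo luminescence; percent activity normalised to DMSO (0%) and 9.2 uM bortezomib final (100%).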

The values below come from PubChem BioAssay (NCATS).

The structures appear in SMILES notation. Inconclusive results are not listed. Calls of active or inactive are those of the source. Unless noted, calls follow the shape of the dose curve; as a rule, active = well fitted curve in the direction sought with a large enough effect; inconclusive = small, poorly fitted or top-dose-only effect, or another doubt; inactive = no such curve, though single readings can be large; an effect the other way counts as inactive or inconclusive.

Chain of Tyrosine-protein kinase Yes (Homo sapiens) (P07947 whole entry, looked up): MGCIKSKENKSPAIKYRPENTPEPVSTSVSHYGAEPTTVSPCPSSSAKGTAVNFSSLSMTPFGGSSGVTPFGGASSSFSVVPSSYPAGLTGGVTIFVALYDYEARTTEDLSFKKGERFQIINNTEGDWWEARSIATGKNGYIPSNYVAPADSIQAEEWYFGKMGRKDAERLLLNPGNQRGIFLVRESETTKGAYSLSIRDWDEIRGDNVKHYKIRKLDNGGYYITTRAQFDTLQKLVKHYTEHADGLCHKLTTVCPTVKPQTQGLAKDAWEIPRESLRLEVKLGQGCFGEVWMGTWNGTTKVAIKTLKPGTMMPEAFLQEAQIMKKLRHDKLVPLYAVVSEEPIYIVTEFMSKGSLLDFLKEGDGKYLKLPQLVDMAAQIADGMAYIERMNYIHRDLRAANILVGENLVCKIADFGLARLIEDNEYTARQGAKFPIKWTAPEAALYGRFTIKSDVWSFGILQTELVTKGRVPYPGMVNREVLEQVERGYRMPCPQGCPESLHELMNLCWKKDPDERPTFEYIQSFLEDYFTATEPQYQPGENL

As to `CC[C@H](Nc1ncnc2nc[nH]c12)c1nc2cccc(F)c2c(=O)n1-c1ccccc1`, the molecule was classed as inactive in test [1] and in test [7]. The Potency entry in test [2], in test [5] and in test [6] was “inactive” in each case. Moreover, in test [3], the viability (% of control) came out at 19.3%. Besides, the viability, percent of control in test [4] was 68.9%.

For `Cc1cc(-c2ccc(CC(=O)Nc3ccc(-c4cccnc4)cc3)cc2)ccn1`, the molecule was classed as inactive in test [1] and in test [7]. In addition, the Potency result in test [2] and in test [6] was “inactive” throughout. In addition, the viability (% of control) in test [3] was determined as 62.3%. Moreover, in test [4], the viability, percent of control stood at 101%.

For the molecule `OCCC#Cc1nc(-c2ccc(F)cc2)c(-c2ccncc2)n1CCCc1ccccc1`, the call in test [1] and in test [7] was inactive. Also, the Potency in test [2] is 14.9 µM (active). For the same molecule, the viability (% of control) in test [3] came out at 67.4%. In test [4], the viability, percent of control was 55.3%.

On to `COc1ccc(-c2ccc3c(N4CCOCC4)nc(N4C[C@@H](C)O[C@@H](C)C4)nc3n2)cc1CO`, for which the molecule was classed as inactive in test [1] and in test [7]. Besides, the Potency entry in test [2], in test [5] and in test [6] was “inactive” in each case. Also, in test [3], the viability (% of control) was 29.5%. Moreover, the viability, percent of control in test [4] is 57.7%.

For `CNC(=O)c1ccc(C)c(-n2c(C)cc(OCc3ccc(F)cc3F)c(Br)c2=O)c1`, the molecule was called inactive in test [1] and in test [7]. In addition, the Potency result in test [2], in test [5] and in test [6] was “inactive” throughout. Also, the viability (% of control) in test [3] is 53%. Besides, the viability, percent of control in test [4] came to 44.5%.

With `Cc1cc(-c2nnc3n2CCCCC3)c(C)n1-c1ccc(F)cc1`, the outcome in test [1] and in test [7] was inactive. Besides, the Potency result in test [2] and in test [5] was “inactive” each time. For the same molecule, the viability (% of control) in test [3] was 6.21%. Further, the viability, percent of control in test [4] amounted to 4.79%. The Potency in test [6] is 34.5 µM (active).

Turning to `O=C(O)c1ccc(-c2c[nH]c3ccc(-c4ccccc4)cc23)cc1C1CCCC1`, the molecule was classed as inactive in test [1] and in test [7]. Besides, the Potency was 14.9 µM (active) in test [2] and 1.54 µM (active) in test [6]. The viability, percent of control in test [4] stood at 93.3%. Further, the Potency result in test [8] and in test [5] was “inactive” in each case.

With `Clc1ccc(Nc2nnc(Cc3ccncc3)c3ccccc23)cc1`, the molecule was called inactive in test [1] and in test [7]. Also, the Potency entry in test [2] and in test [5] was “inactive” throughout. In test [4], the viability, percent of control is 66.3%.

For `CCOC(=O)N[C@@H]1CC[C@@H]2[C@@H](C1)C[C@H]1C(=O)O[C@H](C)[C@H]1[C@@H]2C=Cc1ccc(-c2cccc(F)c2)cn1`, the molecule was called inactive in test [1] and in test [7]. Also, the Potency result in test [2], in test [5] and in test [6] was “inactive” in each case.

Take `CCOc1ccc(Cc2cc([C@@H]3O[C@H](CO)[C@@H](O)[C@H](O)[C@@H]3O)ccc2Cl)cc1`: the molecule was called inactive in test [1] and in test [7]. For the same molecule, the viability (% of control) in test [3] stood at 87.2%. For the same molecule, the viability, percent of control in test [4] came out at 94.2%. In addition, the Potency result in test [8], in test [5] and in test [6] was “inactive” in each case.

For `CCn1c(-c2nonc2N)nc2cnc(Oc3cccc(NC(=O)c4ccc(OCCN5CCOCC5)cc4)c3)cc21`, the molecule was classed as inactive in test [1] and in test [7]. In addition, the Potency in test [2] was 4.73 µM (active). Besides, in test [4], the viability, percent of control is 36.3%. The Potency result in test [5] and in test [6] was “inactive” in each case.

With `COc1ccccc1-c1cccc(-c2c(O)c3cc(C#N)c(Cl)cc3[nH]c2=O)c1`, the result in test [1] and in test [7] was inactive. For the same molecule, the viability (% of control) in test [3] is 86.6%. For the same molecule, the viability, percent of control in test [4] turned out to be 80.1%. The Potency entry in test [8], in test [5] and in test [6] was “inactive” throughout.

For `Cn1cnc2c(F)c(Nc3ccc(Br)cc3Cl)c(C(=O)NOCCO)cc21`, the call in test [1] and in test [7] was inactive. Also, the Potency entry in test [2], in test [5] and in test [6] was “inactive” each time. In addition, the viability, percent of control in test [4] stood at 76.1%.

As for `O=c1[nH]c(-c2ccc(C(F)(F)F)cc2)nc2c1CSCC2`, the molecule was classed as inactive in test [1] and in test [7]. Also, the Potency entry in test [2], in test [8], in test [5] and in test [6] was “inactive” throughout. Further, the viability, percent of control in test [4] came to 105%.

Regarding `Nc1cccc(S(=O)(=O)N2CCCN(S(=O)(=O)c3ccc4c(c3)OCCO4)CC2)c1`, the molecule was classed as inactive in test [1] and in test [7]. The viability (% of control) in test [3] was found to be 46.2%. Besides, the viability, percent of control in test [4] came out at 78.2%. The Potency result in test [8], in test [5] and in test [6] was “inactive” each time.

Regarding `CCCS(=O)(=O)Nc1ccc(F)c(C(=O)c2c[nH]c3ncc(Cl)cc23)c1F`, the molecule was called inactive in test [1] and in test [7]. Further, the Potency in test [2] is 11.9 µM (active); in test [6] it was 0.173 µM (active). For the same molecule, the viability, percent of control in test [4] is 70.6%. Besides, the Potency entry in test [5] is “inactive”.

As for `Cn1c(=O)c(F)c(Nc2ccc(I)cc2F)c2c(=O)n(C[C@@H](O)CO)cnc21`, the molecule was classed as inactive in test [1] and in test [7]. Further, the Potency result in test [2], in test [8] and in test [6] was “inactive” in each case. Besides, the viability, percent of control in test [4] is 38.3%.

As for `CC1(C)Cc2c(-c3ccccc3)c(-c3ccc(Cl)cc3)c(CC(=O)O)n2C1`, the molecule was classed as inactive in test [1] and in test [7]. Besides, the Potency in test [2] was 21.1 µM (active). In addition, in test [4], the viability, percent of control stood at 35.6%. Also, the Potency entry in test [6] was “inactive”.

`COc1cc(Nc2ncc3c(n2)-c2ccc(Cl)cc2C(c2c(F)cccc2OC)=NC3)ccc1C(=O)O`: the molecule was called inactive in test [1] and in test [7]. For the same molecule, the Potency entry in test [2] and in test [5] was “inactive” throughout. The viability, percent of control in test [4] was determined as 53%. Also, in test [6], the Potency was 0.0218 µM (active).

`O=C(C1CC1)N1CC[C@@H](Cn2c(-c3ccc(-c4ccc5occc5c4)cc3)nc3cnccc32)C1`: the molecule was called inactive in test [1] and in test [7]. Moreover, in test [3], the viability (% of control) came to 5.56%. In test [4], the viability, percent of control turned out to be 48.4%. Besides, the Potency was 8.33 µM (active) in test [8] and 26.4 µM (active) in test [5]. Further, in test [6], the Potency result was “inactive”.

In the case of `NC(=O)c1ccc(-c2nc(-c3ccc4c(c3)OCCO4)c(-c3ccccn3)[nH]2)cc1`, the call in test [1] and in test [7] was inactive. Besides, in test [3], the viability (% of control) came out at 83.2%. Moreover, the viability, percent of control in test [4] was found to be 105%. The Potency entry in test [8], in test [5] and in test [6] was “inactive” throughout.

For `Nc1nccc(-c2ccc3noc(-c4ccc(Cl)cc4)c3c2)n1`, the outcome in test [1] and in test [7] was inactive. In addition, in test [2], the Potency was 3.75 µM (active). The viability, percent of control in test [4] worked out at 109%. For the same molecule, the Potency entry in test [8], in test [5] and in test [6] was “inactive” throughout.

Consider `CC(c1cc2ccccc2s1)N(O)C(N)=O` (configuration not stated), for which the molecule was classed as inactive in test [1] and in test [7]. Further, the Potency entry in test [2], in test [8], in test [5] and in test [6] was “inactive” throughout. The viability, percent of control in test [4] was 96.2% [at 92.2 µM].

As for `COc1ccc(-c2oc3cc(OC)ccc3c2C(=O)c2ccc(C#N)cc2)cc1`, the molecule was classed as inactive in test [1] and in test [7]. Besides, the Potency entry in test [2], in test [8], in test [5] and in test [6] was “inactive” in each case. Further, the viability, percent of control in test [4] stood at 76%.

With `Nc1nc2[nH]cc(CCc3ccc(C(=O)N[C@@H](CCC(=O)O)C(=O)O)cc3)c2c(=O)[nH]1`, the outcome in test [1] and in test [7] was inactive. For the same molecule, the Potency entry in test [2], in test [8] and in test [5] was “inactive” in each case. Besides, in test [4], the viability, percent of control was determined as 74.6%.

As for `C[C@@H]1C[C@H]2[C@@H]3CCC4=CC(=O)C=C[C@]4(C)C3(F)[C@@H](O)C[C@]2(C)[C@@]1(O)C(=O)CO` (some centres not stated), the molecule was classed as inactive in test [1] and in test [7]. Besides, the Potency result in test [2], in test [8] and in test [5] was “inactive” throughout. Besides, the viability, percent of control in test [4] worked out at 28.2%. Also, the Potency in test [6] was 34.5 µM (active).
